In PubChem BioAssay (NCATS):
Where “and” joins values, the source holds several entries; their conditions need not be identical. Equal entries are not always repeated. Records with an inconclusive call do not appear. A number with no mark means an inactive call. Calls of active or inactive are those of the source. Unless noted, calls come from the whole dose curve; as a rule, active = well fitted inhibition curve with a large enough effect; inconclusive = small, poorly fitted or top-dose-only effect; inactive = flat fitted curve, though single readings scatter.

target: Retinoic acid receptor RXR-alpha (Homo sapiens) (UniProt P19793); experiment: qHTS assay for small molecule antagonists of retinoid X receptor alpha signaling (AID 588546; active = well fitted inhibition curve with a large enough effect in the signal ratio, with a control signal flat, not every such curve was filed as active; the % refers to the signal ratio; note: potency is the fitted concentration of half-maximal effect;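 for max response: cells stimulated with 9-cis-retinoic acid as agonist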); details: HEK293T RXRa-UAS-bla, beta-lactamase ratio, antagonist mode
Outline: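 Beta-lactamase reporter inhibition, read as CCF4 fluorescence ratio (ex 405, em 460/530 nm) after 2 h at RT. HEK293T UAS-bla cells, 2500/well, were stimulated with 9-cis-RA at 500 or 100 nM final alongside test compound for 18 h at 37 C.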
% is set by controls: 0 for no effect and ±100 for the full control effect.

Chain of Retinoic acid receptor RXR-alpha (Homo sapiens) (P19793 whole entry, looked up): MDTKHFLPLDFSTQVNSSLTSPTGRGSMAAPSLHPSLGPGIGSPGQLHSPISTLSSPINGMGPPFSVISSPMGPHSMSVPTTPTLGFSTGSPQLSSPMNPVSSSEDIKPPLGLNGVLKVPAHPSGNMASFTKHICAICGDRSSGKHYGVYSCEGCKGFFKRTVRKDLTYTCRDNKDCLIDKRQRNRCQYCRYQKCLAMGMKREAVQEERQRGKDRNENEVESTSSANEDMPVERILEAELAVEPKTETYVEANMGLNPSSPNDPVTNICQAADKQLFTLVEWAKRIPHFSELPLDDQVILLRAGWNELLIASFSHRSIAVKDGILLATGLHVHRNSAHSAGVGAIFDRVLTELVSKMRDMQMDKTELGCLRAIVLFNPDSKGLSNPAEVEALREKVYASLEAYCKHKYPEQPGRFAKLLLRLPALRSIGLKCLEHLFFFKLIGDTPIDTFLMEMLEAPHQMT

Row | SMILES | max response | Potency
1 | CC(C)(Oc1ccc(C2CC2(Cl)Cl)cc1)C(=O)O (stereo unspecified) | -27.6% | –
2 | O=C(CCCN1CCC(O)(c2ccc(Cl)cc2)CC1)c1ccc(F)cc1 | -32.4% | –
3 | Cc1cn([C@H]2C[C@H](N=[N+]=[N-])[C@@H](CO)O2)c(=O)[nH]c1=O | 5.84% and -2.64% | –
4 | CC(C)Cc1ccc(C(C)C(=O)O)cc1 (stereo unspecified) | -17.6% | –
5 | CC(C)NCC(O)c1ccc(O)c(O)c1 (stereo unspecified) | -2.1% and -5.01% | –
6 | Cn1cnc2c1c(=O)[nH]c(=O)n2C | -5.33% | –
7 | O=C(Nc1ccc([N+](=O)[O-])cc1Cl)c1cc(Cl)ccc1O | – | 2.51 µM (active)
8 | CCC1(c2ccccc2)C(=O)NCNC1=O | 16.1% and -15.5% | –
9 | O=c1[nH]cc(F)c(=O)[nH]1 | 17.9% | –

target: Thyroid hormone receptor beta (Homo sapiens) (UniProt P10828); experiment: qHTS assay for small molecule antagonists of thyroid hormone receptor beta signaling (AID 588547; active = well fitted inhibition curve with a large enough effect in the signal ratio, with a control signal flat, not every such curve was filed as active; the % refers to the signal ratio;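 note: cells stimulated with 0.4 nM T3 agonist during compound exposure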); details: TR-UAS-bla HEK293, beta-lactamase ratio, antagonist mode, 18 h
Outline: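 Inhibition of T3-driven (0.4nM final) beta-lactamase reporter activity was measured over 0.59 nM to 92 uM compound after 18 h at 37 C. The cells were GripTite HEK293 TR-UAS-bla in charcoal/dextran-stripped serum, with CCF4 ratio read-out and IC50 from Hill fits.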

Chain of Thyroid hormone receptor beta (Homo sapiens) (P10828 whole entry, looked up): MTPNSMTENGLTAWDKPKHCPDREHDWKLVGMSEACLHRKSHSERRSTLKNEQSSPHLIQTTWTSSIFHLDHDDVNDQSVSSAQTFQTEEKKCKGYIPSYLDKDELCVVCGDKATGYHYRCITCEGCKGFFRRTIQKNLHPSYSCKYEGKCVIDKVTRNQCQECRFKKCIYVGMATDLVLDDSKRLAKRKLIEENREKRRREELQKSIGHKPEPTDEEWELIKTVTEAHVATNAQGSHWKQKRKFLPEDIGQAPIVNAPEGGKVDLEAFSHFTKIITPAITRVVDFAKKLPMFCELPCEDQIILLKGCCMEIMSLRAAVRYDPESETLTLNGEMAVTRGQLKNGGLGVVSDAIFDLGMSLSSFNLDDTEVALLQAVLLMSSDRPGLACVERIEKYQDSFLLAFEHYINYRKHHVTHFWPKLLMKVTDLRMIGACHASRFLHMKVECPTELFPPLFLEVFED

Row | SMILES | activity change % (negative = inhibition)
10 | O=c1c(-c2ccc(O)cc2)coc2cc(O)cc(O)c12 | -35.3%
11 | CC(C)C(=O)Nc1ccc([N+](=O)[O-])c(C(F)(F)F)c1 | -0.269% and 16%
12 | CN(C)CCOC(c1ccccc1)c1ccccc1 | -3.52%
13 | Cn1c(=O)c2[nH]cnc2n(C)c1=O | -10.4%
14 | NS(=O)(=O)c1cc2c(cc1Cl)NCNS2(=O)=O | -1.87% and 13.1%
15 | COc1ccc2[nH]cc(CCNC(C)=O)c2c1 | -14% and 1.14% and 10.4%
16 | NCCS(=O)(=O)O | -15.9%
17 | Clc1ccc(C(c2ccccc2Cl)C(Cl)Cl)cc1 (stereo unspecified) | -34.3%
18 | Cc1ccc(-c2cc(C(F)(F)F)nn2-c2ccc(S(N)(=O)=O)cc2)cc1 | 17.3%
19 | Nc1ccn([C@H]2CC[C@@H](CO)O2)c(=O)n1 | 1.36% and 5.95%
20 | Nc1c2c(nc3ccccc13)CCCC2 | -14.9%
21 | Cc1cn([C@H]2C=C[C@@H](CO)O2)c(=O)[nH]c1=O | 3.32% and -6.39%
22 | N[C@@H](Cc1c[nH]c2ccc(O)cc12)C(=O)O | -8.63%
23 | CC(COc1ccccc1)N(CCCl)Cc1ccccc1 (stereo unspecified) | -2.59% and 11.4%
24 | C[C@](N)(Cc1ccc(O)c(O)c1)C(=O)O | 1.38%
25 | CCOC(=O)C(C)(C)Oc1ccc(Cl)cc1 | 7.19%
26 | CC(C)(Oc1ccc(C2CC2(Cl)Cl)cc1)C(=O)O (stereo unspecified) | -9.34%
27 | O=C(CCCN1CCC(O)(c2ccc(Cl)cc2)CC1)c1ccc(F)cc1 | -36.9%
28 | Cc1cn([C@H]2C[C@H](N=[N+]=[N-])[C@@H](CO)O2)c(=O)[nH]c1=O | 5.41% and 12%
29 | CC(C)Cc1ccc(C(C)C(=O)O)cc1 (stereo unspecified) | -8.69%
30 | CC(C)NCC(O)c1ccc(O)c(O)c1 (stereo unspecified) | -0.838% and 16%
31 | CN(Cc1cnc2nc(N)nc(N)c2n1)c1ccc(C(=O)N[C@@H](CCC(=O)O)C(=O)O)cc1 | -21.4%
32 | Cn1cnc2c1c(=O)[nH]c(=O)n2C | 8.64%
33 | CCC1(c2ccccc2)C(=O)NCNC1=O | -16.1%

target: Voltage-gated inwardly rectifying potassium channel KCNH2 (Homo sapiens) (UniProt Q12809); experiment: qHTS Assay for Small Molecule Inhibitors of the Human hERG Channel Activity (AID 588834); details: U2OS BacMam hERG, FluxOR thallium flux fluorescence; series mostly up to 46.1 µM; activity change, negative = inhibition: at the top concentration;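 note: lower thallium flux fluorescence means stronger hERG block; nearly all actives have a fitted effect of over 50% in size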; note: potency is the fitted concentration of half-maximal effect; for activity change, negative = inhibition: top concentration of the series differs between compounds
Outline: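 Thallium-flux (FluxOR) read-out on FDSS: fluorescence read 10 s before and 2 min after stimulation buffer. hERG-BacMam-transduced U2OS cells, compound exposure about 10 min. AC50 by standard Hill equation.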

Chain of Voltage-gated inwardly rectifying potassium channel KCNH2 (Homo sapiens) (Q12809 whole entry, looked up): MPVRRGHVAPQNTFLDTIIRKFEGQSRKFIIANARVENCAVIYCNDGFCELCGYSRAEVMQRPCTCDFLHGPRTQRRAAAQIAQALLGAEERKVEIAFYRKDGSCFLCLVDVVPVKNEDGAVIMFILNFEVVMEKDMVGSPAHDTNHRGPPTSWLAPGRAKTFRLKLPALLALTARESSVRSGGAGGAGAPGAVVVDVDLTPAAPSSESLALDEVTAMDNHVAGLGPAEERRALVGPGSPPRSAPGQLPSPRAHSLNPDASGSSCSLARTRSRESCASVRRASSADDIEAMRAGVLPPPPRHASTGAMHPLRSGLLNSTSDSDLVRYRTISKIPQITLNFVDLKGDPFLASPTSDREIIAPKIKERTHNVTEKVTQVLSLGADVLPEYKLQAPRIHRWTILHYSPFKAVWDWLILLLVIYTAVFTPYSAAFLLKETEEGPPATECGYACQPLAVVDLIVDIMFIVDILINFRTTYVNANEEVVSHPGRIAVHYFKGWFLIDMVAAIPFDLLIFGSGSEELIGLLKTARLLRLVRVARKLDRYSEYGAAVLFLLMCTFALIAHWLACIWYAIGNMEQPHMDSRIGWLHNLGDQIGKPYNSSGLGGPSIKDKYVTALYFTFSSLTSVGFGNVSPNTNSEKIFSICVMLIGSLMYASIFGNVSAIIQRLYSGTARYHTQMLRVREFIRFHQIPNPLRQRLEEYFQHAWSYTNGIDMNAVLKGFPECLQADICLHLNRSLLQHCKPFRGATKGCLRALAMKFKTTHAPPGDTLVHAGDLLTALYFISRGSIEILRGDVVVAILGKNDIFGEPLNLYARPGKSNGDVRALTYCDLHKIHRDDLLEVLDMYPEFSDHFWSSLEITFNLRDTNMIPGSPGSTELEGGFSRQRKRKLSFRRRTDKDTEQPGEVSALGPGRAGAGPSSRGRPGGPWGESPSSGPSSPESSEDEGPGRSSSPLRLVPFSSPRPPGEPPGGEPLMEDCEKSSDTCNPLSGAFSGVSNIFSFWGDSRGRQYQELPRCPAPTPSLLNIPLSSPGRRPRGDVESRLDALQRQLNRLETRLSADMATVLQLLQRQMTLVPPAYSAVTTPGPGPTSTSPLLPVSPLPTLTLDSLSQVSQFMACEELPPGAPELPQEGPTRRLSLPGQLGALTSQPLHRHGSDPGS

Row | SMILES | Potency | activity change, negative = inhibition [%]
34 | O=c1c(-c2ccc(O)cc2)coc2cc(O)cc(O)c12 | inactive | –
35 | CC(C)C(=O)Nc1ccc([N+](=O)[O-])c(C(F)(F)F)c1 | inactive | –
37 | NS(=O)(=O)c1cc2c(cc1Cl)NCNS2(=O)=O | inactive | –
38 | COc1ccc2[nH]cc(CCNC(C)=O)c2c1 | inactive | –
39 | CC(=O)OCC(CCn1cnc2cnc(N)nc21)COC(C)=O | – | 18.1
40 | NCCS(=O)(=O)O | inactive | –
41 | Cn1c(=O)c2c(ncn2C)n(C)c1=O | inactive | –
42 | Clc1ccc(C(c2ccccc2Cl)C(Cl)Cl)cc1 (stereo unspecified) | 31.6 µM (active) and 10 µM (active) and 5.62 µM (active) | –
43 | C[C@@H]1CC(=O)NN=C1c1ccc(NN=C(C#N)C#N)cc1 | – | -9.72
44 | Nc1ccn([C@H]2CC[C@@H](CO)O2)c(=O)n1 | inactive | –
45 | Cc1cn([C@H]2C=C[C@@H](CO)O2)c(=O)[nH]c1=O | inactive | –
46 | CC1(C)O[C@H]2CC(=O)OC[C@]23[C@H]2CC[C@@]4(C)[C@H](c5ccoc5)OC(=O)[C@H]5O[C@]54[C@]2(C)C(=O)C[C@@H]13 | – | -29.4
47 | N[C@@H](Cc1c[nH]c2ccc(O)cc12)C(=O)O | inactive | –
49 | C[C@](N)(Cc1ccc(O)c(O)c1)C(=O)O | inactive | –
50 | CCOC(=O)C(C)(C)Oc1ccc(Cl)cc1 | – | -5.87
51 | CC(C)(Oc1ccc(C2CC2(Cl)Cl)cc1)C(=O)O (stereo unspecified) | inactive | –
52 | Cc1cn([C@H]2C[C@H](N=[N+]=[N-])[C@@H](CO)O2)c(=O)[nH]c1=O | inactive | –
53 | CC(C)Cc1ccc(C(C)C(=O)O)cc1 (stereo unspecified) | inactive | –
54 | Cc1ccc(C(=O)Nc2ccc(S(=O)(=O)O)c3cc(S(=O)(=O)O)cc(S(=O)(=O)O)c23)cc1NC(=O)c1cccc(NC(=O)Nc2cccc(C(=O)Nc3cc(C(=O)Nc4ccc(S(=O)(=O)O)c5cc(S(=O)(=O)O)cc(S(=O)(=O)O)c45)ccc3C)c2)c1 | inactive | –
55 | CC(C)NCC(O)c1ccc(O)c(O)c1 (stereo unspecified) | inactive | –
56 | CN(Cc1cnc2nc(N)nc(N)c2n1)c1ccc(C(=O)N[C@@H](CCC(=O)O)C(=O)O)cc1 | inactive | –
57 | CS(=O)(=O)Nc1ccc([N+](=O)[O-])cc1Oc1ccccc1 | inactive | –
58 | CC1(CN2CCC(n3c(=O)[nH]c4ccccc43)CC2)OCc2ccccc2-n2cccc21 (stereo unspecified) | 11.2 µM (active) | –
59 | O=C(Nc1ccc([N+](=O)[O-])cc1Cl)c1cc(Cl)ccc1O | inactive | –
60 | CCC1(c2ccccc2)C(=O)NCNC1=O | inactive | –
61 | O=c1[nH]cc(F)c(=O)[nH]1 | inactive | –
